In PubChem BioAssay (NCI):
The panel holds about 83,000 compounds, 20% with a hit somewhere; the sample as a whole holds those more often.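 48-hour exposure, single concentration, 96-well plates; percent growth endpoint where 0 means no net growth. Active: below 10.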

How the values were obtained:
Experiment in all cases: NCI-60 one-dose screen, 48 h (100 = growth as untreated, 0 = no growth, -100 = all killed)
Conditions in all cases: 10 µM
NCI-H23 lung = test system: NCI-H23 lung
NCI-H226 lung = test system: NCI-H226 lung
NCI-H322M lung = test system: NCI-H322M lung
HOP-62 NSCLC = test system: HOP-62 NSCLC
NCI-H460 lung = test system: NCI-H460 lung
HOP-92 NSCLC = test system: HOP-92 NSCLC
NCI-H522 lung = test system: NCI-H522 lung
A549/ATCC NSCLC = test system: A549/ATCC NSCLC
786-0 renal = test system: 786-0 renal
COLO 205 colon = test system: COLO 205 colon

Measured: growth

COc1ccc2c(c1)CCc1c-2n[nH]c1-c1[nH]nc2c1CCc1cc(OC)ccc1-2
inactive: NCI-H23 lung 75.4% | NCI-H226 lung 82.7% | NCI-H322M lung 90.5% | HOP-62 NSCLC 66% | NCI-H460 lung 53.5% | HOP-92 NSCLC 84.6% | NCI-H522 lung 34% | A549/ATCC NSCLC 79% | 786-0 renal 64.7% | COLO 205 colon 67.8%

O=C(O)C(c1ccccc1)C(O)c1ccccc1 (centres undefined)
inactive: NCI-H23 lung 104% | NCI-H226 lung 77.8% | NCI-H322M lung 97.6% | HOP-62 NSCLC 101% | NCI-H460 lung 106% | HOP-92 NSCLC 93% | NCI-H522 lung 96.1% | A549/ATCC NSCLC 90.8% | 786-0 renal 107%

COC(=O)c1cc(-c2ccc(Cl)c(Cl)c2)[nH]c(=O)c1C#N
inactive: NCI-H23 lung 107% | NCI-H226 lung 94.6% | NCI-H322M lung 95.4% | HOP-62 NSCLC 95.5% | NCI-H460 lung 109% | HOP-92 NSCLC 91.4% | NCI-H522 lung 97.6% | A549/ATCC NSCLC 101% | 786-0 renal 91.7% | COLO 205 colon 114%

COc1nc(N)nc2c1ncn2C1OC(CO)CC1O (centres undefined)
inactive: NCI-H23 lung 103% | NCI-H226 lung 103% | NCI-H322M lung 96.8% | HOP-62 NSCLC 100% | NCI-H460 lung 115% | HOP-92 NSCLC 95.3% | NCI-H522 lung 106% | A549/ATCC NSCLC 111% | 786-0 renal 95.4% | COLO 205 colon 104%

Cc1cc2nc(CC(=O)c3ccccc3)c(=O)[nH]c2cc1C
inactive: NCI-H23 lung 84% | NCI-H226 lung 87% | NCI-H322M lung 98.7% | HOP-62 NSCLC 96.2% | NCI-H460 lung 97.9% | HOP-92 NSCLC 88.5% | NCI-H522 lung 81.2% | A549/ATCC NSCLC 105% | 786-0 renal 98.3% | COLO 205 colon 114%

CC1CCC(C(=O)O)N1 (centres undefined)
inactive: NCI-H23 lung 89.2% | NCI-H226 lung 97.3% | NCI-H322M lung 95.2% | HOP-62 NSCLC 93.9% | NCI-H460 lung 115% | HOP-92 NSCLC 102% | NCI-H522 lung 91.3% | A549/ATCC NSCLC 99.4% | 786-0 renal 100%

O=C(CC(=O)c1ccccc1O)c1ccccc1
inactive: NCI-H23 lung 80.8% | NCI-H226 lung 88.6% | NCI-H322M lung 103% | HOP-62 NSCLC 77.2% | NCI-H460 lung 88.8% | HOP-92 NSCLC 100% | NCI-H522 lung 83.1% | A549/ATCC NSCLC 89.8% | 786-0 renal 89.5% | COLO 205 colon 101%

O=C(c1ccc(Cl)cc1)c1ccccc1Cl
inactive: NCI-H23 lung 91.2% | NCI-H226 lung 99.9% | NCI-H322M lung 97.9% | HOP-62 NSCLC 93.7% | NCI-H460 lung 103% | HOP-92 NSCLC 78.2% | NCI-H522 lung 90.7% | A549/ATCC NSCLC 95.1% | 786-0 renal 93.6%

COc1cc2cc(OC(C)=O)c3cc4c(cc3c2c(OC)c1OC)OCO4
inactive: NCI-H23 lung 91.9% | NCI-H226 lung 94.7% | NCI-H322M lung 95.4% | HOP-62 NSCLC 91.5% | NCI-H460 lung 103% | HOP-92 NSCLC 96.3% | NCI-H522 lung 97.6% | A549/ATCC NSCLC 106% | 786-0 renal 106% | COLO 205 colon 106%

CCOc1ccc(I)cc1
inactive: NCI-H23 lung 96.7% | NCI-H226 lung 103% | NCI-H322M lung 120% | HOP-62 NSCLC 107% | NCI-H460 lung 108% | HOP-92 NSCLC 90.3% | NCI-H522 lung 105% | A549/ATCC NSCLC 104% | 786-0 renal 109% | COLO 205 colon 111%

CCCNC(=O)c1ccc(S(N)(=O)=O)cc1
inactive: NCI-H23 lung 118% | NCI-H226 lung 108% | NCI-H322M lung 121% | HOP-62 NSCLC 82.8% | NCI-H460 lung 108% | HOP-92 NSCLC 88.9% | NCI-H522 lung 115% | A549/ATCC NSCLC 112% | 786-0 renal 75.4% | COLO 205 colon 132%

COC(=O)/C=C1\Sc2cc(F)ccc2NC1=O
inactive: NCI-H23 lung 95.7% | NCI-H226 lung 101% | NCI-H322M lung 100% | HOP-62 NSCLC 96.5% | NCI-H460 lung 112% | HOP-92 NSCLC 82.4% | NCI-H522 lung 107% | A549/ATCC NSCLC 95.7% | 786-0 renal 94.3%

CN(C)CCC(=O)c1ccc(O)cc1
inactive: NCI-H23 lung 97% | NCI-H226 lung 99% | NCI-H322M lung 106% | HOP-62 NSCLC 107% | NCI-H460 lung 103% | HOP-92 NSCLC 98.5% | NCI-H522 lung 102% | A549/ATCC NSCLC 103% | 786-0 renal 108%

Nc1ccccc1C(=O)Nc1ccc(Cl)cc1Cl
inactive: NCI-H23 lung 92.6% | NCI-H226 lung 96.1% | NCI-H322M lung 106% | HOP-62 NSCLC 86.6% | NCI-H460 lung 104% | HOP-92 NSCLC 67.2% | NCI-H522 lung 78.5% | A549/ATCC NSCLC 102% | 786-0 renal 107%

CCC(O)CC(CC)CO (centres undefined)
inactive: NCI-H23 lung 101% | NCI-H226 lung 102% | NCI-H322M lung 110% | HOP-62 NSCLC 108% | NCI-H460 lung 94.3% | HOP-92 NSCLC 98.8% | NCI-H522 lung 117% | A549/ATCC NSCLC 105% | 786-0 renal 106% | COLO 205 colon 117%
